Assay outcomes deposited in PubChem BioAssay by National Center for Advancing Translational Sciences (NCATS).
G9a inh-1 – qHTS Assay for Inhibitors of Histone Lysine Methyltransferase G9a | Potency, µM (top dose mostly 102 µM), inactives show top-dose activity, negative = inhibition, usual class: inhibitors | Histone-lysine N-methyltransferase EHMT2 (Homo sapiens), Q96KQ7 | 350,000 compounds, 8.8% hits | G9a H3K9 monomethylation, AlphaScreen, 2 h; further: on the % scale 0 is the no-effect control and ±100 the full control effect; nearly all actives have a fitted effect of over 75% in size
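Readings reflect AlphaScreen signal from monomethyl-H3K9 antibody detection. HMT at 20 nM; substrate b-H3K9 500 nM; cofactor SAM 20 uM; 2 h RT reaction; compounds tested as titrations in qHTS with 15 min preincubation.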
HP1b binding inh – HTS for Inhibitors of HP1-beta Chromodomain Interactions with Methylated Histone Tails; Chromobox protein homolog 1 (Homo sapiens), P83916; AlphaScreen HP1-beta / biotin-H3K9me3 peptide binding; Potency, µM (series often up to 114 µM), for inactives: at the highest dose activity change, negative = inhibition, most hits filed as inhibitors; 390,000 compounds, 0.56% hits; further: nearly all actives have a fitted effect of over 70% in size
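Compound inhibition of the preformed complex between 50 nM HP1-beta and 50 nM biotinylated H3K9me3 peptide was read by AlphaScreen. Buffer was PBS pH 7.4 with 0.01% Tween-20. Incubations ran 30 min at room temperature, with 10 ug/mL donor/acceptor beads.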
JMJD2A Tudor inh – qHTS Assay for Inhibitors of JMJD2A-Tudor Domain. Lysine-specific demethylase 4A (Homo sapiens), O75164. AlphaScreen JMJD2A-Tudor / H3K4me3 peptide binding. Potency, µM (doses to about 114 µM), without a hit: at the highest dose activity change, negative = inhibition, usual class: inhibitors. 390,000 compounds, 4.4% hits; further: on the % scale 0 is the no-effect control and ±100 the full control effect; nearly all actives have a fitted effect of over 50% in size
BAZ2B block – qHTS Assay for Inhibitors of BAZ2B | 360,000 compounds, 4.4% hits | AlphaScreen BAZ2B-H3K14Ac peptide displacement | Potency, µM (titrated, usually from 114 µM), inactives show at the top dose activity change, negative = inhibition, most hits filed as inhibitors | Bromodomain adjacent to zinc finger domain protein 2B (Homo sapiens), Q9UIF8; further: on the % scale 0 is the no-effect control and ±100 the full control effect; nearly all actives have a fitted effect of over 60% in size
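BAZ2B 50 nM plus b-H3(5-23)K14Ac 50 nM, PBS pH 7.4/0.01% Tween-20, 30 min RT; compound added (max 110 uM), 30 min RT; streptavidin donor/Ni-chelate acceptor beads 10 ug/mL final, 20 min dark; AlphaScreen read.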
PLK1 PBD block – qHTS for Inhibitors of PLK1-PDB (polo-like kinase 1 - polo-box domain): Primary Screen | 360,000 compounds, 2.8% hits | AID 720504, 2013 | Potency, µM, for the others: max response, negative = inhibition, most hits filed as inhibitors | Serine/threonine-protein kinase PLK1 (Homo sapiens), P53350 | Plk1 PBD binding of FITC phosphopeptide, fluorescence polarization; further: series mostly up to about 57 µM; on the % scale 0 is the no-effect control and ±100 the full control effect; nearly all actives have a fitted effect of over 65% in size
Target sequence (P53350 whole entry, looked up, the tested form may be a part): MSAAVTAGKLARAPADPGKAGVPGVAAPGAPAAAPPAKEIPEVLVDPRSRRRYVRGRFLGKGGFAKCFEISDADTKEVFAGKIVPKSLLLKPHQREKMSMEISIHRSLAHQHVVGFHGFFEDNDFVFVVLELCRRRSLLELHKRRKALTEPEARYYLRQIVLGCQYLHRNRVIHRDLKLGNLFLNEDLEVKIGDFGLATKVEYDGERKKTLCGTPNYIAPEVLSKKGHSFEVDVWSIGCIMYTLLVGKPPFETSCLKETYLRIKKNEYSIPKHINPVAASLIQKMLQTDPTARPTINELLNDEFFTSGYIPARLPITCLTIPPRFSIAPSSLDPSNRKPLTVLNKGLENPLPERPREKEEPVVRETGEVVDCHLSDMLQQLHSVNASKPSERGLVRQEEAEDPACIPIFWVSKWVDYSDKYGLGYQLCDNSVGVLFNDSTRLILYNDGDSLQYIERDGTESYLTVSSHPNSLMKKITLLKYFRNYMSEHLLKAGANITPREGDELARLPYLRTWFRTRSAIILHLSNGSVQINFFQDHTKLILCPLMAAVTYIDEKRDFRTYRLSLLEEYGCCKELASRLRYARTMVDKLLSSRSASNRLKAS
Sfp inh – qHTS Assay for Inhibitors of Bacillus subtilis Sfp phosphopantetheinyl transferase (PPTase); 4'-phosphopantetheinyl transferase ffp (Bacillus subtilis), Q9F4F7; Biochemical Sfp PPTase activity, qHTS; Potency, µM, for inactives: largest response in the series, negative = inhibition, most hits filed as inhibitors; 310,000 compounds, 3.5% hits;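 further: the enzyme is Sfp with the accession as filed and its product quenches rhodamine fluorescence; 0% = enzyme reaction without inhibitor and -100% = no enzyme wells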
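Reaction rates are the 30-min fluorescence difference (ex 525, em 598 nm) in wells containing 15 nM Sfp, 5 uM rhodamine-CoA and 12.5 uM BHQ-2-YbbR at pH 7.6 with 10 mM MgCl2.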
G9a inh-2 – qHTS Assay for Inhibitors of Histone Lysine Methyltransferase G9a: Hit Confirmation; Potency, µM, actives largely listed as inhibitors; G9a H3K9 monomethylation, AlphaScreen, 2 h; shares compounds with JMJD2A Tudor inh; 370 compounds, 89% hits; further: nearly all actives have a fitted effect of over 65% in size
* marks the source's active call; other numbers are inactive results; ? = inconclusive; nt = no result given; ! = not active in a repeat; [ ] = another dose, or the depositor's remark. Only some compounds are listed: those with a hit (about 12% of all), similar ones and a draw of the others. The call rests on the fitted dose curve; in most records, active means well fitted curve in the direction sought with a large enough effect; inconclusive means small, poorly fitted or top-dose-only effect, or another doubt; inactive means no such curve, though single readings can be large; an effect the other way counts as inactive or inconclusive. Potency means the concentration at half of the fitted maximal effect.

SMILES	G9a inh-1	HP1b binding inh	JMJD2A Tudor inh	BAZ2B block	PLK1 PBD block	Sfp inh	G9a inh-2
CCOC(=O)c1ccc(S(=O)(=O)N2CCN(Cc3cc4c(cc3O)OCO4)CC2)cc1	0.4µM*	11%	-21%	-34%	-16%	nt	0.89*
CCOc1ccc(NC(=O)CN2CCN(CC(=O)c3ccc(OC)c(OC)c3)CC2)cc1	2.5µM*	0%	?	8%	19µM*	8%	45*
CCOC(=O)N1CCc2c(sc(NCc3cccc(F)c3)c2C(=O)Nc2ccc(OCC)cc2)C1	2µM*	-13%	?	?	nt	nt	3.6*
CC(C)c1ccc(S(=O)(=O)N2CCN(CCC(=O)Nc3ccc(N(C)C)cc3)CC2)cc1	1µM*	?	35µM*	22µM*	1%	5%	2*
CCn1c(/C=C/c2ccccc2Cl)nc2ccccc2c1=O	-28%[2.33 µM]	64%	-7%	-4%	-7%	-11%	nt
C#CCOC(=O)CCCN1C(=O)c2cccc3cccc(c23)C1=O	nt	nt	nt	nt	3%	nt	nt
CC(=O)c1sc2nsc(SCCN3CCOCC3)c2c1N	0.79µM*	79µM*	6.3µM*	-36%	30µM*	8.9µM*	2.5*
CC[C@@H](C)[C@H](NS(=O)(=O)c1cccc2ccccc12)C(=O)N[C@H](C=O)Cc1c[nH]c2ccccc12	0%[59 µM]	nt	nt	nt	nt	?	nt
CCCCNc1nc(=S)n(-c2ccccc2)c(C)c1C(C)=O	6%	42%	-13%	-2%	-7%	-3%	nt
CC(C)(C)c1ccc(CSc2nc3c(c(=O)[nH]2)CCCC3)cc1	5%[59 µM]	21%	-13%	-17%	nt	nt	nt
CCOc1ccc(NC(=O)c2c(NCc3cccnc3)sc3c2CCC(C)C3)cc1 (stereo unspecified)	2.2µM*	-1%	16µM*	?	nt	nt	1.3*
CN(C)c1ccc(NC(=O)Nc2cccc(Cl)c2)cc1	1.1µM*	-31%	?	40µM*	-10%	-9%	1.4*
CCOc1ccc(NC(=O)CN2CCN(CC(=O)c3ccc(OCC)cc3)CC2)cc1	2.8µM*	46%	?	8%	-10%	-6%	5.6*
CCN(CC)c1ccc(NC(=O)COC(=O)c2ccc3ccccc3n2)cc1	?	?	?	50µM*	-8%	?	6.3*
CCOC(=O)N1CCc2c(sc(NCc3ccc(OC)c(Br)c3)c2C(=O)Nc2cc(OC)ccc2OC)C1	1.6µM*	?	?	-31%	nt	nt	1.8*
CSc1ccc(CN(C)C(=O)c2cc3ccccc3o2)cc1	0%	47%	12%	21%	-11%	1%	nt
O=C(N/C(=C/c1ccc([N+](=O)[O-])cc1)C(=O)N1CCCC1)c1ccccc1	22%	-19%	-7%	-4%	5%	7%	nt
O=C(O)c1cc(N/N=C/c2cccc3ccccc23)ccc1Cl	?	4%	-16%	-10%	-20%	-1%	nt
COc1ccccc1C1C2C(=O)N(c3ccccc3)C(=O)C2ON1c1ccccc1 (stereo unspecified)	-1%[12.7 µM]	22%	-21%	-3%	-9%	9%	nt
CC(=O)N1c2ccc(S(=O)(=O)NCCC(=O)Nc3ccc(C)cc3Br)cc2CC1C (stereo unspecified)	-3%[59 µM]	36%	3%	-14%	nt	nt	nt
COc1ccc(C(=O)N2CCNC(=O)C2)cc1S(=O)(=O)Nc1ccc(Br)cc1	13%[59 µM]	4%	-17%	7%	-12%	nt	nt
CCN1CCOC(=O)C1CC(=O)Nc1cc(Cl)ccc1C (stereo unspecified)	0.71µM*	16%	-15%	-22%	nt	nt	6.3*
CCC(Sc1nnnn1C)C(=O)Nc1ccc(C(C)=O)cc1 (stereo unspecified)	?	7%	-3%	?	-16%	8%	11*
CCn1c2ccccc2c2cc(NC(=O)N3CCOCC3)ccc21	?	-11%	-18%	?	-1%	-3%	10*
N#Cc1ccsc1NC(=O)COC(=O)CCS(=O)(=O)c1ccccc1	nt	4%[57 µM]	-25%	nt	-19%	nt	nt
SMILES	G9a inh-1	HP1b binding inh	JMJD2A Tudor inh	BAZ2B block	PLK1 PBD block	Sfp inh	G9a inh-2
CCN(CC)c1ccc(NC(=O)COC(=O)c2cccs2)cc1	1.3µM*	-8%	?	45µM*	-1%	-6%	2.2*
CCOC(=O)C1CCCN(CC(=O)NC2CC2)C1 (stereo unspecified)	1.6µM*	18µM*	5µM*	32µM*	-3%	-11%	45*
Cc1nc2ccccc2c(=O)n1/N=C/c1ccc(N(C)C)cc1	26%[59 µM]	10%	-16%	4%	-3%	12%	nt
Cn1cccc1CC(=O)N/N=C/c1cccc2ccccc12	-36%[12.7 µM]	12%	-26%	-14%	-7%	-10%	nt
O=C(Nc1nc(-c2ccc(F)c(F)c2)cs1)C1=COCCO1	-4%[12.7 µM]	29%	-15%	14%	-5%	nt	nt
Cc1ccccc1S(=O)(=O)N(C)C[C@@H]1OCc2ccccc2-c2c(n(C)c3ccccc23)C(=O)N([C@H](C)CO)C[C@@H]1C	nt	nt	nt	nt	3%	nt	nt
CCOC(=O)N1CCc2c(sc(NCc3sccc3C)c2C(=O)Nc2cc(OC)ccc2OC)C1	2.8µM*	?	11µM*	?	nt	nt	5.8*
CCOC(=O)c1cnc(-n2nc(C)cc2C)nc1Nc1ccc(N(C)C)cc1	0.89µM*	?	1.1µM*	1.8µM*	-11%	-12%	1.6*
Cc1ccc(-n2c(C)cc(/C=c3/sc4nc5ccccc5n4c3=O)c2C)cc1	?	44%	?	1%	-1%	-5%	nt
O=C(CSc1nncn1-c1ccccc1)NC1CCCCC1	-4%	12%	-16%	-2%	-14%	27%	nt
Fc1cccc(Cl)c1CNc1ccc(N2CCCC2)cc1	1.8µM*	25µM*	20µM*	13µM*	21µM*	?	5.6*
CCN(CC)c1ccc(NC(=O)CN2CCN(S(=O)(=O)c3cc(Cl)ccc3OC)CC2)cc1	8.9µM*	?	40µM*	50µM*!	-5%	-5%	4*
CCN(CC)c1ccc(NC(=O)c2cnn3c(C(F)F)cc(-c4ccccc4)nc23)cc1	2µM*	?	8.9µM*	2.5µM*	nt	nt	4.6*
CCCN1C(=O)/C(=C/c2nc3ccccc3c(=O)[nH]2)c2ccccc21	?	?	?	?	-11%	-31%	nt
